Results from PubChem BioAssay.
Calls of active or inactive are those of the source. Rule as the data show it, unless noted: active = inhibition above about 31%; inactive = the rest.

Test: yeast transport mutant growth inhibition pilot in 384-well plates, post-Golgi transport modulator project (AID 636)
Settings: absorbance 615 nm, about 18 h, hits give high values

inhibition, inactive:
CCCCSc1nc2c(cnn2-c2ccc(F)cc2)c(=O)[nH]1 -0.93%
C=C(Cl)COc1ccc2c(C)cc(=O)oc2c1 1.89%
COc1ccc(NC(=O)CSc2nnc(Cc3cccn3C)n2-c2ccc(F)cc2)cc1OC 0.38%
CCCCSc1nc(CCC)cc(=O)[nH]1 2.05%
Cc1noc(/C=C/N(C)C)c1S(=O)(=O)N1CCc2ccccc21 0.13%
COc1cccc(/C=N/n2cnnc2)c1OCc1ccccc1 0%
COC(=O)Cn1c(CN2CCOCC2)nc2c1c(=O)n(C)c(=O)n2C -4%
COc1ccc(N(CC(=O)Nc2cc(C)ccc2C)S(=O)(=O)c2c(C)nn(C)c2C)cc1 -0.38%
CCOC(=O)N1CCN(C(=O)c2c(-c3ccccc3)noc2C)CC1 -6.67%
O=C(CSc1ncnc2nc[nH]c12)c1ccc(Cl)cc1 -3.47%
Brc1ccccc1-c1nc(-c2ccccc2)no1 -2.6%
Cc1nc2ccc(S(=O)(=O)NC(C(=O)NCc3cccs3)C(C)C)cc2s1 (stereo not given) -5%
COc1ccc(-n2c(Cc3cccn3C)nnc2SCC(=O)Nc2ccccc2)cc1 -5.87%
O=c1oc2c3c4c(cc2s1)CCCN4CCC3 -4.42%
COc1cc2c(cc1OC)C(C)N(C(=O)Cn1ncc3c1-c1ccccc1OC3)CC2 (stereo not given) -2.31%
O=C(CSc1ccc2nnc(-c3ccccc3)n2n1)N1CCN(c2ccccc2)CC1 -0.13%
CCOC(=O)C1CCCN(C(=O)c2ccc(CS(=O)(=O)c3ccc(Br)cc3)o2)C1 (stereo not given) -2.93%
Cc1c(C(=O)NC2CC2)oc2ccc(S(=O)(=O)N3CCCCCC3)cc12 -0.81%
CC1=C(C(=O)Nc2ccccc2)C(c2ccccn2)n2nc(CCCO)nc2N1 (stereo not given) -5.73%
O=C(O)c1ccc(-c2ccc(O)c(F)c2)cc1 -0.4%
Cn1c(=O)cc(NCCc2ccccc2)[nH]c1=O -1.82%
Cc1noc(/C=C/N(C)C)c1S(=O)(=O)N1CCCC(C(=O)NCCC2=CCCCC2)C1 (stereo not given) -1.87%
CCN(CC)c1ccc(NC(=O)CN2C(=O)CC(C)(C)S(=O)(=O)c3ccccc32)c(C)c1 -4.8%
COc1ccc(C(=O)NCc2nc3ccccc3[nH]2)cc1OC -3.6%
CSc1ccccc1NC(=O)c1cnc2n(c1=O)CCS2 -1.87%
Cc1ccc(C(c2sc3ncnn3c2O)N2CC(C)CC(C)C2)cc1 (stereo not given) -4.53%
CC1CCN(c2oc(-c3ccccc3F)nc2C#N)CC1 -2.27%
COc1nc(Oc2ccc(=O)n(C)n2)nc(N(C)C)n1 1.67%
Cc1nc2c(-c3ccc(F)cc3)c(C)nn2c(C)c1CCC(=O)NC(C)CCc1ccco1 (stereo not given) -0.64%
COc1ccc(Cl)cc1S(=O)(=O)N1CCN(c2ccc(F)cc2)CC1 4.23%
CC1CCc2nn(CC(=O)Nc3ccc(F)cc3F)cc2C1 (stereo not given) -0.93%
COc1ccc(NC(=O)C2Cc3ccccc3C(=O)O2)cc1 (stereo not given) -2.53%
Cc1cc(N=Cc2cc(Br)ccc2O)no1 -3.72%
COc1ccc(-c2nc(CS(=O)CC(=O)NCc3ccccn3)c(C)o2)cc1 (stereo not given) -3.47%
CCOc1cc(C2CC(=O)N3CN(C4CCCCC4)CSC3=C2C#N)ccc1O (stereo not given) 1.92%
CCc1ccccc1N1CC23C=CC(O2)C(C(=O)O)C3C1=O (stereo not given) -7.2%
CCN(CC)C1CCCCC1NS(=O)(=O)c1ccc(Cl)cc1 (stereo not given) -3.6%
Cc1cc(=O)oc2c1c(C)nn2-c1ccc(C(=O)OC(C)C)cc1 -0.13%
O=C(CS(=O)(=O)Cc1ccccc1)Nc1nc2ccccc2s1 -0.13%
CSc1nc2c(c(=O)n1C)SC(C)C2 (stereo not given) -5.87%

Test: growth suppression of yeast trafficking mutant, preliminary HTS, modulators of trafficking downstream of Golgi apparatus project, 1536-format plate, OD 615 nm (AID 637; in the data active = inhibition above about 30%)
Settings: yeast transport mutant growth, absorbance 615 nm, 18 h; hits give high values

inhibition, inactive:
CCCCSc1nc2c(cnn2-c2ccc(F)cc2)c(=O)[nH]1 0.5%
C=C(Cl)COc1ccc2c(C)cc(=O)oc2c1 -5.56%
COc1ccc(NC(=O)CSc2nnc(Cc3cccn3C)n2-c2ccc(F)cc2)cc1OC 3.17%
CCCCSc1nc(CCC)cc(=O)[nH]1 -12.5%
Cc1noc(/C=C/N(C)C)c1S(=O)(=O)N1CCc2ccccc21 -3.83%
COc1cccc(/C=N/n2cnnc2)c1OCc1ccccc1 -0.16%
COC(=O)Cn1c(CN2CCOCC2)nc2c1c(=O)n(C)c(=O)n2C -2%
COc1ccc(N(CC(=O)Nc2cc(C)ccc2C)S(=O)(=O)c2c(C)nn(C)c2C)cc1 -3%
CCOC(=O)N1CCN(C(=O)c2c(-c3ccccc3)noc2C)CC1 -2.5%
O=C(CSc1ncnc2nc[nH]c12)c1ccc(Cl)cc1 2.13%
Brc1ccccc1-c1nc(-c2ccccc2)no1 -8%
Cc1nc2ccc(S(=O)(=O)NC(C(=O)NCc3cccs3)C(C)C)cc2s1 (stereo not given) -2.67%
COc1ccc(-n2c(Cc3cccn3C)nnc2SCC(=O)Nc2ccccc2)cc1 4%
O=c1oc2c3c4c(cc2s1)CCCN4CCC3 -2%
COc1cc2c(cc1OC)C(C)N(C(=O)Cn1ncc3c1-c1ccccc1OC3)CC2 (stereo not given) 2.33%
O=C(CSc1ccc2nnc(-c3ccccc3)n2n1)N1CCN(c2ccccc2)CC1 7.67%
CCOC(=O)C1CCCN(C(=O)c2ccc(CS(=O)(=O)c3ccc(Br)cc3)o2)C1 (stereo not given) -3.83%
Cc1c(C(=O)NC2CC2)oc2ccc(S(=O)(=O)N3CCCCCC3)cc12 3.44%
CC1=C(C(=O)Nc2ccccc2)C(c2ccccn2)n2nc(CCCO)nc2N1 (stereo not given) -3.33%
O=C(O)c1ccc(-c2ccc(O)c(F)c2)cc1 1.5%
Cn1c(=O)cc(NCCc2ccccc2)[nH]c1=O -8.36%
Cc1noc(/C=C/N(C)C)c1S(=O)(=O)N1CCCC(C(=O)NCCC2=CCCCC2)C1 (stereo not given) -1.31%
CCN(CC)c1ccc(NC(=O)CN2C(=O)CC(C)(C)S(=O)(=O)c3ccccc32)c(C)c1 0.83%
COc1ccc(C(=O)NCc2nc3ccccc3[nH]2)cc1OC -6.67%
CSc1ccccc1NC(=O)c1cnc2n(c1=O)CCS2 -1.33%
Cc1ccc(C(c2sc3ncnn3c2O)N2CC(C)CC(C)C2)cc1 (stereo not given) 1.67%
CC1CCN(c2oc(-c3ccccc3F)nc2C#N)CC1 2.79%
COc1nc(Oc2ccc(=O)n(C)n2)nc(N(C)C)n1 -9%
Cc1nc2c(-c3ccc(F)cc3)c(C)nn2c(C)c1CCC(=O)NC(C)CCc1ccco1 (stereo not given) 7.83%
COc1ccc(Cl)cc1S(=O)(=O)N1CCN(c2ccc(F)cc2)CC1 12.7%
CC1CCc2nn(CC(=O)Nc3ccc(F)cc3F)cc2C1 (stereo not given) -6.72%
COc1ccc(NC(=O)C2Cc3ccccc3C(=O)O2)cc1 (stereo not given) -1.67%
Cc1cc(N=Cc2cc(Br)ccc2O)no1 -6.67%
COc1ccc(-c2nc(CS(=O)CC(=O)NCc3ccccn3)c(C)o2)cc1 (stereo not given) -2.46%
CCOc1cc(C2CC(=O)N3CN(C4CCCCC4)CSC3=C2C#N)ccc1O (stereo not given) 2%
CCc1ccccc1N1CC23C=CC(O2)C(C(=O)O)C3C1=O (stereo not given) 0.83%
CCN(CC)C1CCCCC1NS(=O)(=O)c1ccc(Cl)cc1 (stereo not given) 3.28%
Cc1cc(=O)oc2c1c(C)nn2-c1ccc(C(=O)OC(C)C)cc1 1.15%
O=C(CS(=O)(=O)Cc1ccccc1)Nc1nc2ccccc2s1 0.32%
CSc1nc2c(c(=O)n1C)SC(C)C2 (stereo not given) -1.67%
